Measurements published in PubChem BioAssay (NCATS).
Active and inactive are the calls of the source. The call rests on the fitted dose curve; in most records, active means well fitted activation curve with a large enough effect; inconclusive means small, poorly fitted or top-dose-only effect; inactive means flat fitted curve, though single readings scatter.

assay: Confirmation and Secondary Assay for Modulators of Hemoglobin Beta Chain Splicing at IVS2 705 locus (AID 930); conditions: HeLa EGFP-705 splicing reporter, GFP fluorescence, 48 h; series mostly up to 38.3 µM
From the text: NIH Chemical Genomics Center [NCGC] NIH Molecular Libraries Screening Centers Network [MLSCN] MLSCN Grant: 1 X01 MH080684-01 PI Name: Dr. Ryszard Kole NCGC Assay Overview: Modulation of Alternative Splicing as Therapy Abnormal splicing is associated with a number of diseases, including cancer and genetic diseases such as cystic fibrosis, muscular dystrophy and beta-thalassemia. Alteration of disease associated splicing patterns provides a promising target for treatment. […] Mutations in the second intron of the b-globin gene at positions 654 or 705 are clinically relevant and cause mis-splicing which results in an out of frame gene product. […] EGFP-705 HeLa Cells as screen system. HeLa cell lines were stably transfected with a construct in which the EGFP (enhanced green fluorescent protein) cDNA was interrupted by the second intron of the beta-globin gene (IVS2-705). The ISV2 intron contains mutations which cause mis-splicing of EGFP and premature termination of EGFP which results in a nonfluorescent protein product. […] Expression of the transgene was driven by the CMV promoter. We concluded that a low molecular weight compound, which restored correct splicing of intron 2 would also generate functional EGFP protein, resulting in a fluorescent signal. Thus, the HeLa cells that express the EGFP-705 construct can be used for validation of splice site specificity of compounds identified in primary screening of the ISV2 654 construct.
NCGC Assay Protocol Summary: Confirmatory Screening. Freshly thawed HeLa EGFP-705 cells were seeded in 5 ul of optimem media (Invitrogen) containing 2 % fetal calf serum (Hyclone) and 1x penicillin/streptomycin (Invitrogen) at a concentration of 500 cells per well in 1536-well plates. Cells were incubated overnight at 37C in 5% CO2. The next day, cells were treated with DMSO, 500 nM antisense ISV2 654 PNA control oligo, or library compound and allowed to grow at 37C in 5% CO2 for 2 days. The PNA oligo blocked the mutation site in the intron and allowed proper (wild type) splicing to occur, resulting in full length EGFP expression and also allowed for optimization of the assay parameters. Plates were read in the Acumen Explorer (TTP Labtech) using 488 nm laser excitation and 500-520 nm emission PMT filter in a 1 x 8 uM capture mode. Fluorescnet objects ranging in size from 5 to 250 uM were measured and the total peak GFP intensity for each well was used for data analysis. Keywords: Thalassemia, beta-thalassemia, beta-globin, EGFP, ISV2 654, ISV2 705, SSO, PNA, antisense, splicing, MLSMR, MLSCN, NIH Roadmap, qHTS, NCGC

Which outcome does the source give for `COc1ccc2[nH]cc(CCNc3nc(-c4ccc(C(=O)N(C)C)cc4)nc4ccccc34)c2c1` here?
The outcome was “inactive”.

Which outcome does the source give for `Cc1cccc(CNc2ncncc2-c2ccccc2C(F)(F)F)c1` here?
The outcome was “inactive”.

For `N#Cc1ccccc1-c1cncnc1NCc1cccnc1`, which outcome is on record?
The outcome was “inactive”.

Which outcome does the source give for `COc1ccccc1-c1nccc(NCc2cccc(C)c2)n1` here?
The outcome was “inactive”.

With `COc1cccc(-c2nccc(NC3CCNCC3)n2)c1` as the molecule, how does the outcome read?
Its outcome is “inactive”.

Which outcome does the source give for `CS(=O)(=O)Nc1cccc(-c2nc(N3CCNCC3)c3ccccc3n2)c1` here?
Its outcome is “inactive”.

For `COc1cccc(-c2ccc3ncnc(NCc4ccccc4OC)c3c2)c1`, which outcome is on record?
Its outcome is “inactive”.

For `CN(C)Cc1ccccc1-c1nccc(NCc2cccs2)n1`, which outcome is on record?
The outcome was “inactive”.

With `COc1ccc(CNc2nc(-c3ccccc3CN(C)C)nc3ccccc23)c(OC)c1` as the molecule, how does the outcome read?
The outcome was “inactive”.

For `O=c1ccc2cc(O)c(O)cc2o1`, which outcome is on record?
The outcome was “inactive”.

Which outcome does the source give for `COc1ccc2[nH]cc(CCNc3ncnc4ccc(-c5ccccc5C#N)cc34)c2c1` here?
The outcome was “inactive”.

For `C=C[C@](C)(O)CCC=C(C)C`, which outcome is on record?
The outcome was “inactive”.

With `CN(C)Cc1ccccc1-c1cc(-n2ccnc2)ncn1` as the molecule, how does the outcome read?
The outcome was “inactive”.

Which outcome does the source give for `CS(=O)(=O)Nc1cccc(-c2nccc(-n3ccnc3)n2)c1` here?
The outcome was “inactive”.

With `O=C(O)c1cc(=O)c2cccc(O)c2[nH]1` as the molecule, how does the outcome read?
The outcome was “inactive”.

Which outcome does the source give for `O=C(O)c1cc(O)c2c(c1)C(=O)c1cc(O)cc(O)c1C2=O` here?
Its outcome is “inactive”.

With `Cc1cccc(CNc2ccnc(-c3ccccc3CN(C)C)n2)c1` as the molecule, how does the outcome read?
The outcome was “inactive”.

With `COC(=O)c1c(C)cc(OC(=O)c2c(C)cc(O)c(C=O)c2O)c(C)c1O` as the molecule, how does the outcome read?
Its outcome is “inactive”.

For `COc1ccccc1-c1ccc2ncnc(N(C)C)c2c1`, which outcome is on record?
Its outcome is “inactive”.

With `COc1ccccc1CNc1nc(-c2ccccc2CN(C)C)nc2ccccc12` as the molecule, how does the outcome read?
Its outcome is “inactive”.

Which outcome does the source give for `CC(=O)NCCNc1ncnc2ccc(-c3ccc(C(=O)N(C)C)cc3)cc12` here?
Its outcome is “inactive”.

For `CCOC(=O)c1c(C)cc(OC)cc1O`, which outcome is on record?
Its outcome is “inactive”.

With `COc1cccc(-c2nc(N3CCNCC3)c3ccccc3n2)c1` as the molecule, how does the outcome read?
Its outcome is “inactive”.

Which outcome does the source give for `C1CCN2C[C@H]3C[C@H](CN4CCCCC34)C2C1` (stereo not given in full) here?
The outcome was “inactive”.

With `CN1CCN(c2nc(-c3cccc(NS(C)(=O)=O)c3)nc3ccccc23)CC1` as the molecule, how does the outcome read?
Its outcome is “inactive”.

With `CS(=O)(=O)Nc1cccc(-c2nc(NCc3cccs3)c3ccccc3n2)c1` as the molecule, how does the outcome read?
Its outcome is “inactive”.

With `COc1cc2c(cc1OC)C1Cc3ccc(OC)c(OC)c3CN1CC2` (stereo not given) as the molecule, how does the outcome read?
The outcome was “inactive”.

For `Cc1noc(C)c1-c1nc(N2CCOCC2)c2ccccc2n1`, which outcome is on record?
Its outcome is “inactive”.

With `c1cncc(CNc2nc(-c3ccc4c(c3)OCO4)nc3ccccc23)c1` as the molecule, how does the outcome read?
The outcome was “inactive”.

For `N#Cc1cccc(-c2nc(Nc3ccccc3)c3ccccc3n2)c1`, which outcome is on record?
The outcome was “inactive”.

Which outcome does the source give for `Cc1cccc(CNc2cc(-c3cccc(NS(C)(=O)=O)c3)ncn2)c1` here?
Its outcome is “inactive”.

For `O=c1c(-c2ccccc2)coc2cc(O)cc(O)c12`, which outcome is on record?
The outcome was “inactive”.

With `CC1=CC(=O)CC(C)(C)C1(O)/C=C/C(C)=C\C(=O)O` (stereo not given) as the molecule, how does the outcome read?
The outcome was “inactive”.

Which outcome does the source give for `NC(Cc1ccc(O)c(O)c1)C(=O)O` (stereo not given) here?
Its outcome is “inactive”.

Which outcome does the source give for `Cc1cccc(CNc2cc(-c3ccccc3C)ncn2)c1` here?
The outcome was “inactive”.

With `NC(Cc1c[nH]c2ccccc12)C(=O)O` (stereo not given) as the molecule, how does the outcome read?
Its outcome is “inactive”.

Which outcome does the source give for `CN(C)c1ccc(-c2cc(NCc3cccnc3)ncn2)cc1` here?
The outcome was “inactive”.

With `c1cncc(-c2nc(NCCN3CCOCC3)c3ccccc3n2)c1` as the molecule, how does the outcome read?
The outcome was “inactive”.

Which outcome does the source give for `Cc1cccc(CNc2nc(-c3ccoc3)nc3ccccc23)c1` here?
Its outcome is “inactive”.

With `COc1ccc2[nH]cc(CCNc3ncnc4ccc(-c5ccccc5CN(C)C)cc34)c2c1` as the molecule, how does the outcome read?
Its outcome is “inactive”.
